# Assay outcomes deposited in PubChem BioAssay by National Center for Advancing Translational Sciences (NCATS).
# pAkt inh: HTS Assay for Inhibitors of Akt Phophorylation: Primary Screen. Neuro2A IGF-stimulated pAkt S473 HTRF, 20 min; stronger effect = lower value. activity change, % for hits at 50 µM. 360,000 compounds, 0.32% hits. AID 651550, 2012; in the data active = activity change below about -80%; inconclusive = mostly about -51% to -80%
#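 Neuro2A cells in DMEM with 0.5% FBS, overnight at 37 deg C, given compound at single 50 µM final, then IGF (6 nM final) for 20 min at 37 deg C. Lysed; phospho-Akt Ser473 by HTRF after 24 h, 665/615 ratio.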
# Six1-Eya2 blk: qHTS Assay for Inhibitors of the Six1/Eya2 Interaction; 360,000 compounds, 0.56% hits; AlphaScreen GST-Six1/His-Eya2 binding, biochemical; stronger effect = lower value; activity change, % (concentration not given with the values); in the data active = activity change below about -65%; inconclusive = mostly about -30% to -63%
#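 AlphaScreen with GST-Six1 and His-Eya2 (5X mix: 250 nM and 500 nM), glutathione donor and nickel acceptor beads; buffer 50 mM Tris pH 8.0, 300 mM NaCl, 1 mM TCEP; 1 h at 37 C in the dark.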
# CtBP-E1A inh: qHTS Assay for Inhibitors of the CtBP/E1A Interaction; AlphaScreen GST-E1A/His-CtBP binding, 1536-well; stronger effect = lower value; 340,000 compounds, 0.49% hits; CtBP / adenovirus E1A interaction (AlphaScreen); activity change, % (no concentration beside the values); AID 651724, 2012; in the data active = activity change below about -65%; inconclusive = mostly about -30% to -63%
#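 Steps: dispense buffer (Tris pH 8.0, NaCl 300 mM, TCEP 1 mM, BSA, Tween 20); add 5X protein mix (GST-E1A, His-CtBP, 125 nM each); pin 23 nL compound; 2 h at 37 °C, dark; add 5X beads (50 ug/mL); 1 h; read.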
# Glioma ERSR ind: qHTS for Inducers of the Endoplasmic Reticulum Stress Response (ERSR) in Human Glioma: qHTS. U87-MG GRP78 promoter luciferase reporter, 16 h. Potency, µM, usual class: activators. 420,000 compounds, 0.02% hits; also: series mostly up to about 76 µM; nearly all actives have a fitted effect of over 35% in size
#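 Stably transfected U87-MG glioma cells carrying a GRP78-based luciferase sensor; 16 h compound incubation. Luminescence end-point read 10 min after Bright-Glo addition at room temperature.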
# RGS4 inhibitor: Inhibitors of Regulator of G Protein Signaling (RGS) 4: qHTS; Regulator of G-protein signaling 4 (Homo sapiens), P49798; Transcreener GDP fluorescence polarization, RGS4-accelerated GTP hydrolysis; Potency, µM (highest dose often 114 µM), actives largely listed as inhibitors; 390,000 compounds, 0.039% hits; AID 504845, 2011; also: nearly all actives have a fitted effect of over 75% in size
#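 MLSMR compounds (23 nl, pin-transferred) preincubated 10 min at room temperature with a 500nM (2x) first reagent, then RGS4 at 900nM (2x) plus Transcreener GDP mix added; fluorescence polarization (620/688 nm) read before and after 90 min at 30 °C.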
# Numbers stand for hits; n = inactive; u = inconclusive; x = no result shown; [ ] = another dose, or the depositor's remark. Hits are enriched below; roughly 0.88% of the tested compounds scored in any of these assays. Unless noted, calls follow the shape of the dose curve; as a rule, active = well fitted curve in the direction sought with a large enough effect; inconclusive = small, poorly fitted or top-dose-only effect, or another doubt; inactive = no such curve, though single readings can be large; an effect the other way counts as inactive or inconclusive.
SMILES,pAkt inh,Six1-Eya2 blk,CtBP-E1A inh,Glioma ERSR ind,RGS4 inhibitor
O=C(Cc1ccccc1)n1nc(-c2ccco2)nc1SCc1ccccc1,n,n,n,n,n
COC(=O)c1ccc(NC(=O)C(=O)N2CCN(C(=S)Nc3cccc(OC)c3)CC2)cc1,n,n,n,n,n
O=C(COc1cccc(F)c1)Nc1nc(-c2ccccn2)cs1,n,-77.0,u,n,x
Cc1nc(C)c(C(=O)N/N=C/c2c[nH]c3ccccc23)s1,n,n,n,n,n
COC(=O)C1CCN(C2=C(NS(=O)(=O)c3ccc(Cl)cc3)C(=O)c3ccccc3C2=O)CC1,n,-67,-79,n,n[11.4 µM]
O=C(O)c1c2c(nc3ccc(S(=O)(=O)N4CCC(C(=O)NCc5ccccc5)CC4)cc13)CCCC2,n,-73,n,n,x
Cc1nc(C(=O)N(Cc2cc3ccc(F)cc3nc2N2CCC(O)CC2)CC2CCCO2)cs1 (stereo not given),x,x,x,n,x
O=C(COc1ccc(F)cc1)Nc1nc(-c2ccccn2)cs1,n,-84.2,u,n,n
CN=c1scc(-c2cccs2)n1/N=C/c1ccccc1O,n,n,n,n,n
COc1ccc([N+](=O)[O-])cc1/C=N/NC(=O)CNC(=O)c1cccc(F)c1,n,u,-70,n,n
O=[N+]([O-])c1ccc(/C=C2\C=Cc3ccccc32)cc1,x,x,x,n,x
O=C(Nc1cccc(S(=O)(=O)N2CCCC2)c1)c1cccc(S(=O)(=O)N2CCOCC2)c1,n,n,x,n,n
O=C(N/N=C/c1c(O)ccc2ccccc12)c1ccc[n+](CCO)c1,n,-90.7,-90.0,n,n
COc1ccc(-n2cnnc2SCC(=O)N2CCN(c3ccccc3)CC2)cc1,-108%,u,n,n,n
Cc1nc(N)sc1-c1csc(Nc2ccccn2)n1,-109.6%,u,u,n,u
O=C(Nc1cccc(S(=O)(=O)N2CCOCC2)c1)c1ccco1,n,n,n,n,n[11.4 µM]
CC(C)(C)C(=O)Nc1ccc2c(c1)C(=O)C(=O)c1ccccc1-2,x,x,x,x,n
CCN(CC)c1ccc(C(=C2C=CC(=[N+](CC)CC)C=C2)c2ccc(N(CC)CC)cc2)cc1,n,-77.6,-89.6,n,u
COc1ccc2nccc(/C=C/c3ccc(N(C)C)cc3)c2c1,x,x,x,n,x
Cc1ccc(-c2cn(C[C@H]3CC[C@@H]([C@@H]4CC[C@H](Cn5cc(-c6ccc(C)cc6)nn5)O4)O3)nn2)cc1,n,n,n,n,n
CS(=O)(=O)Nc1cccc(NC(=O)c2cccc3c(-c4cccc(C(N)=O)c4)coc23)c1,n,u,-72,n,x
CCN(Cc1ccncc1)Cc1ccc2c(c1)CN(C(=O)c1ccccc1-n1cccn1)CCO2,x,x,x,n,x
COC(=O)c1cccc(Nc2cc(C)nc(-c3ccccc3O)n2)c1,n,n,u,n,n
O=C(c1ccco1)N1CCN(C(=O)c2cc(-c3ccccn3)nc3ccc(Cl)cc23)CC1,n,-86.6,-91.9,n,n[11.4 µM]
CCCCOC(=O)CSc1nnc(-c2cc(OC)c(OC)c(OC)c2)o1,n,n,n,13µM,n
SMILES,pAkt inh,Six1-Eya2 blk,CtBP-E1A inh,Glioma ERSR ind,RGS4 inhibitor
CC(=O)N1CCN(C(=O)c2ccc(-n3c(C)ccc3C)cc2)CC1,n,n,n,n,n
Cc1cccc2c(C(O)c3cn(C)c4ccccc34)c[nH]c12 (stereo not given),x,x,x,n,x
COc1cc(C(=O)Nc2cccc(-c3nc4cc(C)ccc4o3)c2C)cc(OC)c1OC,-104.9%,n,n,n,n
CC(C)c1c(C(=O)NCc2cccnc2)cnn1-c1nccc(-c2cccs2)n1,x,x,x,n,x
COc1cc(C(=O)Nc2cccc(-c3nc4ncccc4o3)c2C)cc(OC)c1OC,u,n,n,n,n
N#C/C(=C\c1coc2ccccc2c1=O)C(N)=S,n,n,n,n,u
NC(=O)c1sc(=S)n2c1[nH]c(=O)c1sccc12,n,u,-82,n,n
O=S(=O)(c1ccccc1C(F)(F)F)N1CCN(c2nc(-c3cccs3)nc3ccccc23)CC1,x,x,x,n,n
Cc1cc(C(=O)COC(=O)/C=C/c2cccc(Br)c2)c(C)n1C,n,u,-65.9,n,n
